High-throughput results: PubChem, National Center for Advancing Translational Sciences (NCATS)
Sampled rows, rich in hits. Any-hit rate of the full collection: about 2.9%.
ATXN2 expr inh: Primary qHTS for Inhibitors of ATXN expression; Potency, µM (doses to about 57 µM), without a hit: top-dose activity change, negative = inhibition, most hits filed as inhibitors; hit rate 0.72% among 360,000; HEK-293 ATXN2-luciferase reporter, luminescence, 24 h; also: potency is read from the fitted curve at half-maximal effect; % is scaled to controls: 0 for no effect and ±100 for the full control effect; nearly all actives have a fitted effect of over 55% in size
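qHTS (up to 57 uM final) was run with 24 h compound exposure of reporter cells at 37 °C. Each well was multiplexed: SteadyGlo luminescence measured ATXN2-luciferase expression after a fluorogenic Gly-Phe-AFC viability readout (25 uM final).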
Nrf2 inh: Nrf2 qHTS screen for inhibitors; A549 ARE-Fluc reporter, luciferase luminescence, 18-24 h; Potency, µM (doses to about 46 µM), for inactives: at the highest dose activity change, negative = inhibition, actives largely listed as inhibitors; hit rate 2.1% among 360,000; AID 504444, 2011; also: potency is read from the fitted curve at half-maximal effect; % is scaled to controls: 0 for no effect and ±100 for the full control effect; nearly all actives have a fitted effect of over 60% in size
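Quantitative HTS in A549 cells stably bearing an antioxidant response element-firefly luciferase construct. Inhibition of Nrf2-driven transcription was scored by luminescence after 18-24 h of compound exposure at 37 °C.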
A549 tox-1: Nrf2 qHTS screen for inhibitors: counterscreen for cytotoxicity. Potency, µM (top dose mostly 46 µM), for the others: top-dose activity change, negative = cytotoxicity, actives largely listed as inhibitors. hit rate 0.16% among 390,000. A549 ARE-Fluc cells, CellTiter-Fluor viability, 18-24 h; also: potency is read from the fitted curve at half-maximal effect; % is scaled to controls: 0 for no effect and ±100 for the full control effect
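A549 ARE-Fluc cells in 5% FBS OPTI-MEM, 5000 cells/well, rested 2 h then exposed to compounds in concentration-response for 18-24 h at 37 °C. Viability by CellTiter-Fluor fluorescence (Ex 405/Em 525) after 30 min; luciferase luminescence (BugLite, 15 min, RT) read afterwards.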
Nrf2 activator: qHTS of Nrf2 Activators | AID 624171, 2012 | Potency, µM (doses to about 46.1 µM), without a hit: at the highest dose activation, hits mostly activators | AREc32 ARE-luciferase reporter (MCF7-derived line), luminescence, 24 h | hit rate 0.31% among 410,000; also: potency is read from the fitted curve at half-maximal effect; % of control where 0% means no effect; nearly all actives have a fitted effect of over 65% in size
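Cells of the AREc32 ARE-luciferase line are plated in OPTI-MEM containing 5% FBS and left overnight at 37 deg C. Compounds are pinned in, incubation continues 24 hr, and firefly luciferase signal is then measured.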
S2 tox: Viability Counterscreen for Primary qHTS for Inhibitors of ATXN expression; S2 cells (HEK-293 line with an ATXN2-luciferase reporter) viability, CellTiter-Fluor protease fluorescence, 24 h; Potency, µM (series often up to 56.7 µM), actives largely listed as cytotoxic; hit rate 0.49% among 400,000; also: potency is read from the fitted curve at half-maximal effect; nearly all actives have a fitted effect of over 40% in size
FLuc enzyme inh: Nrf2 qHTS screen for inhibitors: Purified Fluc Biochemical Counterscreen for Hit Validation; AID 720522, 2013; purified firefly luciferase, luminescence inhibition; hit rate 4% among 1,400; shares compounds with Nrf2 inh; Potency, µM (doses to about 57.5 µM), inactives show at the highest dose activity change, negative = inhibition, actives largely listed as inhibitors; also: potency is read from the fitted curve at half-maximal effect; % is scaled to controls: 0 for no effect and ±100 for the full control effect; nearly all actives have a fitted effect of over 65% in size
Target sequence (P08659 whole entry, looked up): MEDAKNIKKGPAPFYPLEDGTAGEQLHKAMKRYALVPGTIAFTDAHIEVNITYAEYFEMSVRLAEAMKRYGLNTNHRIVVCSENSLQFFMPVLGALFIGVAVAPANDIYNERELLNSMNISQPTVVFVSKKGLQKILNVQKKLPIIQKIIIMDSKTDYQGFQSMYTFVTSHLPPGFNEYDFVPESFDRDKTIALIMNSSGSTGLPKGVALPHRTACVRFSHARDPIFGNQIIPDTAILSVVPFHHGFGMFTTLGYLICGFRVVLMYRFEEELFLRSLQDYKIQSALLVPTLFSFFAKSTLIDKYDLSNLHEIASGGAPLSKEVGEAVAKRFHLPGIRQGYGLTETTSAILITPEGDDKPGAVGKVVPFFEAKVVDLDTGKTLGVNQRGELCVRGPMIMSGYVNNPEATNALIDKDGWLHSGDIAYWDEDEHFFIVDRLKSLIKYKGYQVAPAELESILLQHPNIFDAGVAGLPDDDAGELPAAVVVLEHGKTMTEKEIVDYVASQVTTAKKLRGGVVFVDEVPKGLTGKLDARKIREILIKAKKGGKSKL
A549 tox-2: Nrf2 qHTS screen for inhibitors: A549 ARE-Fluc Cytotoxicity Counterscreen for Hit Validation. hit rate 2% among 1,400. shares compounds with Nrf2 inh. Potency, µM (series often up to 46.1 µM), without a hit: top-dose activity change, negative = cytotoxicity, actives largely listed as inhibitors. A549 ARE-Fluc cells, cytotoxicity counterscreen;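 also: potency is read from the fitted curve at half-maximal effect; cells exposed to compounds for 18 to 24 hours; % is scaled to controls: 0 for no effect and ±100 for the full control effect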
ARE-Fluc inh: Nrf2 qHTS screen for inhibitors: Nrf2 A549 ARE-Fluc Confirmation Assay for Hit Validation | A549 ARE-firefly luciferase reporter, luminescence | shares compounds with Nrf2 inh | Potency, µM (titrated, usually from 46.1 µM), for inactives: top-dose activity change, negative = inhibition, hits mostly inhibitors | hit rate 74% among 1,400 | AID 720524, 2013; also: potency is read from the fitted curve at half-maximal effect; % is scaled to controls: 0 for no effect and ±100 for the full control effect; nearly all actives have a fitted effect of over 65% in size
EBOV S4 ratio: qHTS Assay for Identifying Compounds that block Entry of Ebola Virus: Screen 4, ratio channel; shares compounds with ATXN2 expr inh; Ebola pseudovirus entry assay, ratio channel; AC50, µM; hit rate 79% among 170; AID 1117308, 2015; calls by dose curve
EBOV entry S4 bl: qHTS Assay for Identifying Compounds that block Entry of Ebola Virus: Screen 4, blue channel. shares compounds with ATXN2 expr inh. Ebola virus entry assay, blue channel fluorescence ratio; Channel: blue. calls only. 170 tested, under 10 active; call rule not given here
EBOV S4 green: qHTS Assay for Identifying Compounds that block Entry of Ebola Virus: Screen 4, green channel. shares compounds with ATXN2 expr inh. Ebola virus entry reporter assay, green fluorescence channel; Channel: green. 170 tested, under 10 active. calls only; call rule not given here
An asterisk follows results filed as active; i = inactive; ? = inconclusive; . = not tested or not shown. Unless noted, calls follow the shape of the dose curve; as a rule, active = well fitted curve in the direction sought with a large enough effect; inconclusive = small, poorly fitted or top-dose-only effect, or another doubt; inactive = no such curve, though single readings can be large; an effect the other way counts as inactive or inconclusive.

SMILES	ATXN2 expr inh	Nrf2 inh	A549 tox-1	Nrf2 activator	S2 tox	others
COc1cc2cc(c1Cl)N(C)C(=O)C[C@H](OC(=O)C(C)C)[C@]1(C)O[C@H]1[C@H](C)[C@@H]1C[C@@](O)(NC(=O)O1)[C@H](OC)C=CC=C(C)C2	-28%	.	.	.	.
COP(=O)(OC)Oc1ccc(C(O)C(Cl)(Cl)Cl)cc1 (configuration not stated)	11%	0%	-3%	3%	i
COC(=O)C1=C(c2ccc(OCc3ccccc3)cc2)C[C@@H]2CC[C@H]1N2C(=O)NCc1ccc(C(C)(C)C)cc1	6%	.	.	2%	i
COC(=O)C1=C(c2cccc(OCc3ccccc3)c2)C[C@@H]2CC[C@H]1N2C(=O)NCc1cc(C)oc1C(F)(F)F	-10%	?	-11%	3%	i	FLuc enzyme inh=3%;A549 tox-2=-17%;ARE-Fluc inh=?
CCN(c1ccccc1)S(=O)(=O)c1ccc(NC(=O)c2cc(=O)c3ccccc3o2)cc1	2%	?	-7%	0%	i
COC(=O)C1=C(c2ccc(-c3ccccc3)c(F)c2)C[C@@H]2CC[C@H]1N2C(=O)NCCOc1ccccc1	0%	18µM*	?	-1%	?
Cn1c(O)c(Cc2cccc(Cl)c2Cl)c(=O)n(C)c1=O	2%	2%	1%	-1%	i
c1ccc(Cn2ccnc2)cc1	2%	34%	4%	0%	i
CN1c2ccccc2Oc2ccccc21	2%	0%	-3%	-1%	i
C=C1C(=O)O[C@@H]2C[C@@H](C)[C@@H]3C=CC(=O)[C@@]3(C)[C@@H](OC(=O)CC(=O)O[C@H]3[C@@H]4C(=C)C(=O)O[C@@H]4C[C@@H](C)[C@@H]4C=CC(=O)[C@]43C)[C@H]12	0.32µM*	2.6µM*	15µM*	-3%	.	FLuc enzyme inh=?;A549 tox-2=2.9µM*;ARE-Fluc inh=2.1µM*
CC1NCCOC1c1ccccc1 (configuration not stated)	7%	.	.	.	i
CNC(=O)Oc1cccc2ccccc12	-7%	-8%	0%	5%	i
C[C@@H]1O[C@@H](O[C@@H]2C=C3CC[C@@H]4[C@@H](CC[C@]5(C)[C@H](c6ccc(=O)oc6)CC[C@@]45O)[C@@]3(C)CC2)[C@H](O)[C@H](O)[C@H]1O	0.019µM*	.	.	.	.	FLuc enzyme inh=2%;A549 tox-2=?;ARE-Fluc inh=0.01µM*
CSCCC(c1nnnn1Cc1ccccc1)N1CCC2(CC1)C(=O)NCN2c1ccccc1 (configuration not stated)	-24%	.	.	-1%	?
CC(CN(C)C1CCN(C)CC1)c1ccccc1 (configuration not stated)	-30%	24%	-16%	0%	i
COc1ccc2[nH]c(C)c(CCNCc3cn(C)c4ccccc34)c2c1	?	-14%	0%	0%	.
CCOc1ccc(NCc2cccn2-c2nnc(N3CCC(C(=O)NCc4ccc(C)cc4)CC3)s2)cc1	.	?	-11%	0%	.
CSCCC(c1nnnn1C1CCCCC1)N1CCC(n2c(=O)[nH]c3ccccc32)CC1 (configuration not stated)	?	.	.	0%	?
COc1ccc(NC(=O)N2CCC3(CC2)OCCO3)cc1	28%	26%	1%	0%	i
Fc1ccccc1CN1Cc2ccccc2-n2nncc2C1	-12%	.	.	0%	i
C=CCN1C(=O)c2ccccc2Sc2ccc(C(=O)N3CCC4(CC3)OCCO4)cc21	-15%	-26%	-3%	0%	i
C=C[C@@]12CN(C)[C@H]3[C@H]1[C@@]1(C(=O)Nc4ccccc41)C1CC2[C@@H]3CO1	1%	5%	-1%	0%	i
CCOc1ccc(C2c3c(-c4ccccc4O)n[nH]c3C(=O)N2Cc2ccncc2)cc1 (configuration not stated)	-23%	-8%	-2%	0%	?
O=C(CCS(=O)(=O)c1ccc(Cl)cc1)Nc1cccc(S(=O)(=O)N2CCCCCC2)c1	-9%	?	-12%	2%	?
COc1ccc2oc(-c3cccc(NC(=O)c4ccc(C#N)cc4F)c3)nc2c1	0%	-30%	-9%	1%	?
SMILES	ATXN2 expr inh	Nrf2 inh	A549 tox-1	Nrf2 activator	S2 tox	others
CC1(C)c2[nH]c3ccccc3c2C[C@@H]2C(=O)N(Cc3ccccc3F)C(=O)N21	-29%	0%	8%	6%	i
Cc1ccc2c(C)c3ccc4ccccc4c3c[n+]2c1	?	2.6µM*	?	-2%	i	FLuc enzyme inh=-1%;A549 tox-2=-29%;ARE-Fluc inh=5.8µM*
CCCC[C@@H](C)C[C@@H](C)C(=O)N(C)[C@@H](CC(C)C)C(=O)N[C@H](C(=O)N(C)[C@H](C(=O)N1C[C@@H](O)C[C@H]1C(=O)N1C(=O)C=C[C@@H]1C)C(C)C)C(C)OC(C)=O (some centres not stated)	?	?	?	-3%	.
COc1ccccc1-n1c(O)c(/C=C2\C=Nc3ccccc32)c(=O)[nH]c1=O	10%	1%	2%	4%	i
COC(=O)C1=C(c2ccc(F)cc2OCc2ccccc2)C[C@@H]2CC[C@H]1N2C(=O)N1CCCCC1	-16%	?	-29%	-1%	i
COc1ccc(NS(=O)(=O)c2ccc3c(c2)oc(=O)n3C)cc1Cl	-22%	15µM*	0%	2%	i
CCOS(C)(=O)=O	-2%	0%	-2%	-1%	i
CC1=NN=C(c2ccc(N)cc2)c2cc3c(cc2C1)OCO3	?	-3%	12%	3%	i
COc1cc([N+](=O)[O-])c2ncccc2c1[N+](=O)[O-]	?	.	.	-1%	?
CC(CNC1CCCCC1)OC(=O)c1ccccc1 (configuration not stated)	-2%	2%	3%	0%	i	EBOV S4 ratio=i;EBOV entry S4 bl=i;EBOV S4 green=i
CC12CC[C@H]3[C@@H](CCC4(O)C[C@H](O)CCC34/C=N/NC(=O)c3ccccc3[N+](=O)[O-])C1(O)CCC2C1=CC(=O)OC1 (some centres not stated)	?	4.6µM*	?	0%	?	FLuc enzyme inh=0%;A549 tox-2=?;ARE-Fluc inh=7.3µM*
CN1CCN(CCOC2c3ccccc3CSc3ccc(Cl)cc32)CC1 (configuration not stated)	-26%	5%	-18%	4%	?
